# Source: PubChem BioAssay (Tox21)
# Values without a mark were called inactive. Results filed as inconclusive are left out. Where a call stands in place of a potency, no number is given. Activity calls are given as the source filed them. Unless noted, calls come from the whole dose curve; as a rule, active = well fitted curve in the direction sought with a large enough effect in the repeat runs; inconclusive = weak or mixed curves; inactive = no such curve, though single readings can be large; an effect the other way counts as inactive or inconclusive.
# Experiments:
# [1] = molecular target: Nuclear receptor subfamily 1 group I member 3 (Homo sapiens) (UniProt Q14994); experiment: qHTS assay to identify small molecule agonists of the constitutive androstane receptor (CAR) signaling pathway (AID 1224839); note: nearly all actives have a fitted effect of over 15% in size; note: potency is the fitted concentration of half-maximal effect;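 for activation: HepG2 cells stably carrying human CAR and a CYP2B6 luciferase reporter; series mostly up to about 92 µM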
# In short: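 HepG2 cells stably co-transfected with hCAR and a CYP2B6-2.2kb luciferase reporter; compounds at 15 concentrations with 0.75 uM PK11195 present. After 24 hr at 37 C, luciferase read by ONE-Glo luminescence.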
# [2] = qHTS assay to identify small molecule antagonists of the estrogen related receptor signaling pathway with the pleiotropic PPARgamma coactivator (PGC) from Tox21 10K library - cell viability counter screen (AID 1224840; active = well fitted cell-killing curve with a large enough effect in the repeat runs, not every such curve was filed as active; note: nearly all actives have a fitted effect of over 40% in size)
# In short: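 PGC/ERR cells were seeded at 2,000 cells/well and left 6 hours at 37 C/5% CO2 before pin-tool addition of compounds in DMSO. After 17.5 hours at 37 C, CellTiter-Fluor was added and fluorescence read 30 minutes later.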
# [3] = molecular target: Thyrotropin receptor (Homo sapiens) (UniProt P16473); experiment: qHTS assay to identify small molecule agonists of the thyroid stimulating hormone receptor (TSHR) signaling pathway (AID 1224843; calls by dose curve; note: nearly all actives have a fitted effect of over 45% in size)
# In short: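 Cell line HEK293 with TSHR; density 800/well. Exposure 30 min RT. Readout HTRF cAMP (cAMP-d2/anti-cAMP-cryptate), 1 h RT before reading.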
# [4] = qHTS assay to identify small molecule agonists of the hypoxia (HIF-1) signaling pathway - cell viability counter screen (AID 1224844; calls by dose curve; note: nearly all actives have a fitted effect of over 50% in size)
# In short: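 HRE-bla ME-180 cells in medium with 0.5% dialyzed FBS were preincubated 5 hrs at 37C, exposed to compounds for 17 hrs, then viability was read as CellTiter-Glo luminescence after 30 min at room temperature, in the reporter wells.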
# [5] = qHTS assay to identify small molecule agonists of H2AX (AID 1224845; active = well fitted activation curve with a large enough effect in the signal ratio in the repeat runs, not every such curve was filed as active; the % refers to the signal ratio)
# In short: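 Wild-type CHO-K1 cells plated overnight, then exposed 3 hr at 37C to compounds at 15 concentrations (0.76% DMSO). Lysed, then HTRF anti-pH2AX(S139)-cryptate/anti-H2AX-d2 detection after 24 hr at room temperature; emissions 665 and 620 nm.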
# [6] = qHTS assay to identify small molecule agonists of H2AX - cell viability counter screen (AID 1224847; calls by dose curve; note: top concentration of the series differs between compounds; nearly all actives have a fitted effect of over 30% in size)
# In short: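 CHO-K1 cells plated overnight at 37C, then exposed 3 h at 37C to compounds at 15 concentrations (0.76% DMSO final). Viability by CellTiter-Glo luminescence after 30 min at room temperature.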
# [7] = qHTS RealTime-Glo MT Cell Viability Assay in HepG2 cells - 24 hour (AID 1224867); note: nearly all actives have a fitted effect of over 50% in size
# In short: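 HepG2 cells (600/well) were dispensed with RealTime-Glo reagents, incubated 5 h at 37 °C, then treated with compounds in DMSO for up to 40 h. Nonlytic NanoLuc luminescence reflecting viable cells was read at each stated time point.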
# [8] = A CellTox Green Cytotoxicity Assay to monitor cytotoxicity in HEK293 cells - 0 hour (AID 1224869); note: nearly all actives have a fitted effect of over 50% in size
# In short: (§1)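 HEK293 cells premixed with CellTox Green dye were seeded at 600 cells/well and left 5 h at 37 C/5% CO2 before pin transfer of 23 nL compound in DMSO. Fluorescence from dye bound to dead-cell DNA was read during 40 h treatment.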
# [9] = qHTS RealTime-Glo MT Cell Viability Assay in HepG2 cells - 40 hour (AID 1224870); note: nearly all actives have a fitted effect of over 50% in size
# In short: (§2)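 HepG2 cells mixed with RealTime-Glo MT reagents (NanoLuc plus cell-permeant prosubstrate) were seeded at 600 cells/well, incubated 5 h at 37 C/5% CO2, then pinned with compounds in DMSO; nonlytic luminescence tracked viability during 40 h treatment.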
# [10] = A CellTox Green Cytotoxicity Assay to monitor cytotoxicity in HEK293 cells - 40 hour (AID 1224871); note: nearly all actives have a fitted effect of over 45% in size
# In short: as §1
# [11] = qHTS RealTime-Glo MT Cell Viability Assay in HEK293 cells - 16 hour (AID 1224872); note: nearly all actives have a fitted effect of over 50% in size; note: potency is the fitted concentration of half-maximal effect
# In short: (§3)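 HEK293 cells seeded with NanoLuc/prosubstrate reagent, rested 5 h at 37 C, then dosed and kept at 37 C up to 40 h. Nonlytic real-time luminescence from viable cells read at 0, 8, 16, 24, 32 and 40 h.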
# [12] = qHTS RealTime-Glo MT Cell Viability Assay in HepG2 cells - 8 hour (AID 1224873); note: nearly all actives have a fitted effect of over 55% in size
# In short: as §2
# [13] = qHTS RealTime-Glo MT Cell Viability Assay in HEK293 cells - 40 hour (AID 1224874); settings: RealTime-Glo luminescence; max response: stronger effect = lower value; note: nearly all actives have a fitted effect of over 50% in size; note: potency is the fitted concentration of half-maximal effect
# In short: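 HEK293 cells mixed with RealTime-Glo reagents (NanoLuc plus cell-permeant prosubstrate) at 600 cells/well, preincubated 5 h at 37 C/5% CO2, then given 23 nL compound in DMSO. Nonlytic luminescence from viable cells was read at 0, 8, 16, 24, 32 and 40 h.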
# [14] = A CellTox Green Cytotoxicity Assay to monitor cytotoxicity in HEK293 cells - 24 hour (AID 1224875); note: series mostly up to about 77 µM; nearly all actives have a fitted effect of over 45% in size
# In short: as §1
# [15] = qHTS assay to identify small molecule agonists of the hypoxia (HIF-1) signaling pathway (AID 1224846; active = well fitted activation curve with a large enough effect in the signal ratio in the repeat runs, not every such curve was filed as active; the % refers to the signal ratio)
# In short: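 HRE-bla ME-180 cells (beta-lactamase reporter under hypoxia response element) were plated at 2,000 cells/well in medium with 0.5% dialyzed FBS, rested 5 hrs, then given compounds in DMSO for 17 hrs at 37C, 5% CO2. Reporter induction was read with CCF4-AM FRET substrate.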
# [16] = qHTS RealTime-Glo MT Cell Viability Assay in HEK293 cells - 32 hour (AID 1224868); note: nearly all actives have a fitted effect of over 50% in size; note: potency is the fitted concentration of half-maximal effect
# In short: as §3
# Thyrotropin receptor (Homo sapiens), sequence (P16473 whole entry, looked up): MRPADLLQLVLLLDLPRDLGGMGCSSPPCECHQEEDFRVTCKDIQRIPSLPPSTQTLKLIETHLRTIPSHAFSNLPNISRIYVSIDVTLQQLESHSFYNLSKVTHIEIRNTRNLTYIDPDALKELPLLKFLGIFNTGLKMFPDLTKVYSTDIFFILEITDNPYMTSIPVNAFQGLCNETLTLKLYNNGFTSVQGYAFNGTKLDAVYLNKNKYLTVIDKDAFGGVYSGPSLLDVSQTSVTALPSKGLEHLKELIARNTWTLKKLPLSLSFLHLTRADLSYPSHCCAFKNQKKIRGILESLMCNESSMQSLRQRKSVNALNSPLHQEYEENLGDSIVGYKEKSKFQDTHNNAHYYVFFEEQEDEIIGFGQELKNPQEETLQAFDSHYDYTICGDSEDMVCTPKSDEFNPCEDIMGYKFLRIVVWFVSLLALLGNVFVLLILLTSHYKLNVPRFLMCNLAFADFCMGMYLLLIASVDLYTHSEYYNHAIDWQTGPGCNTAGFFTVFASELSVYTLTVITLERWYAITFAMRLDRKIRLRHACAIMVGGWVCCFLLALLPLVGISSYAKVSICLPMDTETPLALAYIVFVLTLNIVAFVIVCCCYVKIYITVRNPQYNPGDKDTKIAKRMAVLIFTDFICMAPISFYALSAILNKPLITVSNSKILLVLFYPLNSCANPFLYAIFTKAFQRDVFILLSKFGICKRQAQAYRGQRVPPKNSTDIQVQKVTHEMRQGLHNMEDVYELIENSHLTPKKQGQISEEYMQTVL
# Nuclear receptor subfamily 1 group I member 3 (Homo sapiens), sequence (Q14994 whole entry, looked up): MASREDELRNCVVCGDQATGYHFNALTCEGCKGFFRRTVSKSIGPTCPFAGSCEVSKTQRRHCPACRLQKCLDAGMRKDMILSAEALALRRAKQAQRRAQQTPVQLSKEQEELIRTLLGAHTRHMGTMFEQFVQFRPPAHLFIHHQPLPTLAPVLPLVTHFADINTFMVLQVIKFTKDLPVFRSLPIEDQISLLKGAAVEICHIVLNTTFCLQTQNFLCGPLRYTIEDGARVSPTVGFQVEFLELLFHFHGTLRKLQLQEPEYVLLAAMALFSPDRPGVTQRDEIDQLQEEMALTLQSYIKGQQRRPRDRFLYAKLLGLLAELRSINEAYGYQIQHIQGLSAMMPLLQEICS
Compound,Potency [1],outcome [2],outcome [3],outcome [4],outcome [5],outcome [6],outcome [7],Potency [8],outcome [9],Potency [10],Potency [11],outcome [12],max response [13],Potency [14],outcome [15],Potency [16],Potency [13]
OCC(O)CN1CCN(c2ccccc2)CC1 (stereo not given),inactive,inactive,inactive,inactive,inactive,inactive,inactive,inactive,inactive,inactive,inactive,inactive,1.76%,inactive,,,
CCCCOC(=O)[C@H](C)O,inactive,inactive,,inactive,inactive,inactive,inactive,inactive,inactive,inactive,inactive,inactive,1.9%,,inactive,inactive,
Cc1cc(-c2ccccc2)nnc1NCCN1CCOCC1,inactive,inactive,inactive,inactive,inactive,inactive,inactive,inactive,inactive,inactive,inactive,inactive,-1.81%,inactive,,,
O=C(O)c1cc2ccccc2nc1C(=O)O,inactive,inactive,,inactive,inactive,inactive,inactive,inactive,inactive,inactive,inactive,inactive,-2.29%,,inactive,inactive,
Cc1ncc([N+](=O)[O-])n1CC(C)O (stereo not given),inactive,inactive,,inactive,inactive,inactive,inactive,inactive,inactive,inactive,inactive,inactive,-2.46%,inactive,inactive,inactive,
C=C(C)[C@@H]1CC=C(C)CC1,inactive,inactive,,inactive,inactive,inactive,inactive,inactive,inactive,inactive,inactive,inactive,1.3%,inactive,inactive,inactive,
CCCC(=O)Nc1ccc(OCC(O)CNC(C)C)c(C(C)=O)c1 (stereo not given),inactive,inactive,inactive,inactive,inactive,inactive,inactive,inactive,inactive,inactive,inactive,inactive,4%,,,inactive,
NCc1ccc(S(N)(=O)=O)cc1,inactive,inactive,inactive,inactive,inactive,inactive,inactive,inactive,inactive,inactive,inactive,inactive,4.4%,,,inactive,
CCCCOCC(C)O (stereo not given),inactive,inactive,,inactive,inactive,inactive,inactive,inactive,inactive,inactive,inactive,inactive,10.5%,inactive,inactive,inactive,
COc1c2occc2c(OC)c2c(=O)cc(C)oc12,13.3 µM (active),inactive,inactive,inactive,inactive,inactive,inactive,inactive,inactive,inactive,9.52 µM (active),inactive,,inactive,,9.52 µM (active),9.52 µM (active)
CN1CCOC(c2ccccc2)c2ccccc2C1 (stereo not given),inactive,inactive,inactive,inactive,inactive,inactive,inactive,inactive,inactive,inactive,inactive,inactive,0.485%,inactive,,inactive,
COC(C)(OC)OC,inactive,inactive,,inactive,inactive,inactive,inactive,inactive,inactive,inactive,inactive,inactive,5.48%,inactive,inactive,inactive,
CCCCC1CCC(O)CC1 (stereo not given),inactive,inactive,,inactive,inactive,inactive,inactive,inactive,inactive,inactive,inactive,inactive,-3.78%,inactive,inactive,inactive,
Cc1c(NC(=O)c2cccnc2)c(=O)n(-c2ccccc2)n1C,inactive,inactive,inactive,inactive,inactive,inactive,inactive,inactive,inactive,inactive,inactive,inactive,2.99%,inactive,,inactive,
CC(O)CC(C)O (stereo not given),inactive,inactive,,inactive,inactive,,inactive,inactive,inactive,inactive,,inactive,0.995%,inactive,inactive,inactive,
CC(O)COC(C)(C)C (stereo not given),inactive,inactive,,inactive,inactive,inactive,inactive,inactive,inactive,inactive,,inactive,7.99%,,inactive,inactive,
